For assay [1], the system named is guinea pig Dopamine Transporter (DAT), gene 100714898. As to the kind of experiment: NVS_TR_gDAT: NovaScreen (NVS) Transporter Assay for guinea pig Dopamine Transporter (DAT) (AID 2283369).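 Further: active compounds lower bound radioligand signal relative to DMSO.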 The procedure, abridged: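 Cell-free striatal membrane prep (guinea pig), 2 h exposure, filtration + scintillation readout of radioligand binding. Single-point 25 uM duplicate; actives rerun singleton, top conc 50 uM.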

In assay [2] the target is mouse Estrogen Receptor alpha (Era), Esr1 (gene 13982) (UniProt P19785). As to the kind of experiment: NVS_NR_mERa: NovaScreen (NVS) Nuclear Receptor Binding Assay for mouse Estrogen Receptor alpha (Era) (AID 2283378).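 Further: hit means loss of bound radioligand signal relative to DMSO.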 The procedure, abridged: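 Filter scintillation counts of bound radioligand, measured 18 h post-dose, gave the readout; decreased signal relative to DMSO controls indicated displacement from mouse Era. Primary screen ran in duplicate at 25 uM; active chemicals were retested across concentrations.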
Chain of mouse Estrogen Receptor alpha (Era), Esr1 (gene 13982) (P19785 whole entry, looked up): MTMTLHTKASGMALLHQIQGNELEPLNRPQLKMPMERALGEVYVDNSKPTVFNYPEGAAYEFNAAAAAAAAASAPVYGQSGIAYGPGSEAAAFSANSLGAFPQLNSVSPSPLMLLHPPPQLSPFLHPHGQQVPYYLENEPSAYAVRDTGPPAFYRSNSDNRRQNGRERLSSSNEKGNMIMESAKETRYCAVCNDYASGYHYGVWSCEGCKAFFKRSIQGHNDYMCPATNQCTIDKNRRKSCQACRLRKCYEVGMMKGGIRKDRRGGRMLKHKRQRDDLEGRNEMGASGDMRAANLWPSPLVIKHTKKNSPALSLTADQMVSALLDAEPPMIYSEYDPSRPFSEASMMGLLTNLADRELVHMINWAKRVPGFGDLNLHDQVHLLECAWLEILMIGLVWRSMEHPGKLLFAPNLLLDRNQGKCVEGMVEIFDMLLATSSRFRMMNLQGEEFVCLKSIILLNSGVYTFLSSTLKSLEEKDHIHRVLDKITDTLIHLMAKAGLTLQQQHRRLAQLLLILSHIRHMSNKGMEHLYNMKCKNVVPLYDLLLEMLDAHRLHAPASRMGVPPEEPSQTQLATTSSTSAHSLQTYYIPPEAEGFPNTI

The target in assay [3] is Estrogen receptor beta (Homo sapiens) (UniProt Q92731). As to the kind of experiment: OT_ER_ERbERb_1440: Odyssey Thera (OT) 24-hour HEK293T Protein-Complementation Assay for Estrogen Receptor-beta/-beta Homodimer (AID 2283380).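 Further: scored as signal increase over DMSO baseline for both agonists and antagonists.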 The method in brief:
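HEK293T cells stably expressing ER beta LBD (aa 310-547) homodimer fragment-complementation reporter, dosed 24 h. Cells formaldehyde-fixed, Draq5-stained; gain in nuclear (agonist) or nuclear plus cytoplasmic (antagonist) fluorescence versus DMSO read by laser scanning cytometry.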

Assay [4] addresses Estrogen receptor (Homo sapiens) (UniProt P03372). As to the kind of experiment: OT_ERa_GFPERaERE_0120: Odyssey Thera (OT) 2-hour HeLa Transcription Induction Assay for Estrogen Receptor (AID 2283382). The procedure, abridged: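 Fluorescence-microscopy images of the GFP-ERα/ERE reporter, scored by high-content image algorithms, give the readout. HeLa exposure lasted 2 h, and only signal increase over DMSO was fitted.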

The target of assay [5] is Bile acid receptor (Homo sapiens) (UniProt Q96RI1). As to the kind of experiment: OT_FXR_FXRSRC1_0480: Odyssey Thera (OT) 8-hour HEK293T Protein-Complementation Assay for Farnesoid X receptor/SRC-1 Co-activator (AID 2283383). The method in brief:
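Binding of FXR to coactivator SRC-1 was read as fluorescence from a reconstituted split reporter in HEK293T cells, 8 h after chemical addition. Only increases in signal versus DMSO were fit.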

For assay [6] the target is unchanged. As to the kind of experiment: OT_FXR_FXRSRC1_1440: Odyssey Thera (OT) 24-hour HEK293T Protein-Complementation Assay for Farnesoid X receptor/SRC-1 Co-activator (AID 2283384). The procedure, abridged: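 Protein-fragment complementation: FXR and SRC-1 fused to reporter fragments that reassemble on interaction, read by fluorescence intensity. Human HEK293T cells measured 24 h post-dose; positive-direction fit versus DMSO.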

Assay [7] concerns the target Retinoic acid receptor RXR-alpha (Homo sapiens) (UniProt P19793). As to the kind of experiment: OT_NURR1_NURR1RXRa_0480: Odyssey Thera (OT) 8-hour HEK293T Protein Complementation Assay for Nurr1/retinoid X receptor (RXR) (AID 2283385). The procedure, abridged:
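Interaction of Nurr1 with RXRα read as reconstituted reporter fluorescence in a HEK293T fragment-complementation system, 8 h post-treatment; increase over DMSO baseline analysed.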

Assay [8] has the same target. As to the kind of experiment: OT_NURR1_NURR1RXRa_1440: Odyssey Thera (OT) 24-hour HEK293T Protein Complementation Assay for Nurr1/retinoid X receptor (RXR) (AID 2283386). The method in brief:
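Gain in fluorescence, fitted relative to DMSO, reflects Nurr1–RXRα association in HEK293T cells after 24 h dosing. Bait and prey are each linked to a reporter-protein fragment that reassembles on interaction.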

The target in assay [9] is Peroxisome proliferator-activated receptor gamma (Homo sapiens) (UniProt P37231). Nature of the assay: OT_PPARg_PPARgSRC1_0480: Odyssey Thera (OT) 8-hour Protein-Complementation Assay for Peroxisome Proliferator-activated Receptor Gamma / SRC-1 Co-activator (AID 2283387).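 Further: nuclear to cytoplasmic split Venus YFP fluorescence ratio reporting PPARg SRC-1 interaction.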 The method in brief:
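Split-YFP (IFP1/IFP2) PPARg/SRC-1 reporter, HEK293T, 37 °C, 5% CO2; 8 h compound; formaldehyde fix + Draq5; high-content imaging, N/C ratio, ≥350 cells/image, positive direction vs DMSO.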

The target is the same in assay [10]. As to the kind of experiment: NVS_NR_hPPARg: NovaScreen (NVS) Nuclear Receptor Binding Assay for human Peroxisome Proliferator-activated Receptor gamma (PPARg) (AID 2283370). The procedure, abridged: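 FP read-out, 2 h post-dose, cell-free extracted receptor protein. Signal loss vs DMSO negative control = binding activity. Single-conc duplicate HTS at 25 uM; concentration-response follow-up for actives.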

Assay [11] concerns the target Estrogen receptor (Homo sapiens) (UniProt P03372). Nature of the assay: OT_ERa_GFPERaERE_0480: Odyssey Thera (OT) 8-hour HeLa Transcription Induction Assay for Estrogen Receptor (AID 2283381; active means hit-call score of the fitted dose curve at least 0.9, where 1 is the maximum; inactive means score below 0.9). The procedure, abridged: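 Fluorescence microscopy with high-content image analysis measures ERE-driven GFP induction in HeLa cells at 8 h post-dose. Increases fitted against DMSO baseline.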

In assay [12] the test system is rat Norepinephrine Transporter (NET), gene 83511. As to the kind of experiment: NVS_TR_rNET: NovaScreen (NVS) Transporter Assay for rat Norepinephrine Transporter (NET) (AID 2283373). The method in brief:
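Competitive radioligand displacement at the rat NET using forebrain membrane preparations, 1 h incubation, filter-based scintillation readout. Primary testing in duplicate at a single 25 uM concentration; confirmed actives retested across concentrations.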

Assay [13] has as its target human Dopamine Transporter (DAT), SLC6A3 (gene 6531) (UniProt Q01959). Nature of the assay: NVS_TR_hDAT: NovaScreen (NVS) Transporter Assay for human Dopamine Transporter (DAT) (AID 2283374).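 Further: activity means loss of bound radioligand signal relative to DMSO.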 The method in brief:
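hDAT membranes + tritiated/iodinated radioligand, competitive displacement; 1 h; filter scintillation readout. Single conc 25 uM (duplicate), then conc-response for actives. DMSO = negative control.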

In assay [14] the target is Norway rat Vesicular Monoamine Transporter (VMAT2), neurotransmitter transporter, Slc18a2 (gene 25549) (UniProt Q01827). Nature of the assay: NVS_TR_rVMAT2: NovaScreen (NVS) Transporter Assay for Norway rat Vesicular Monoamine Transporter (VMAT2), neurotransmitter transporter (AID 2283376).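 Further: actives lower the bound radioligand signal below the DMSO level.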 The procedure, abridged:
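Filter-based scintillation counting of radioligand bound to rat forebrain-derived VMAT2 protein, cell-free, 1 h post-dose. Signal loss relative to DMSO control scored; single-concentration duplicate screen (25 uM) followed by concentration-response testing of actives.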

Assay [15] has as its target human Norepinephrine Transporter (NET), SLC6A2 (gene 6530) (UniProt P23975). Nature of the assay: NVS_TR_hNET: NovaScreen (NVS) Transporter Assay for human Norepinephrine Transporter (NET) (AID 2283377).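 Further: cell-free membrane protein extracted from CHO cells expressing human NET; displacement of radioligand from human NET seen as loss of scintillation signal.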 The procedure, abridged: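 CHO cell extracts expressing the transporter; tritiated or iodinated tracer displaced competitively; filtration plus scintillation readout at 1 h. Single-point duplicates at 25 uM, concentration series for follow-up; activity = signal drop relative to DMSO.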

The target of assay [16] is guinea pig Sigma Receptor, Non-selective Binding, SIGMAR1 (gene 100135589) (UniProt Q60492). Nature of the assay: NVS_OR_gSIGMA_NonSelective: NovaScreen (NVS) Nuclear Receptor Binding Assay for guinea pig Sigma Receptor, Non-selective Binding (AID 2283367). The method in brief:
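Membranes from guinea pig brain incubated with radioligand and test chemical for 1 h, then filtered and scintillation-counted. Duplicate primary testing at 25 uM, with concentration-series follow-up for actives.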

The target of assay [17] is Agonist Androgen Response Element (ARE), AR (gene 367) (UniProt P10275). As to the kind of experiment: OT_AR_ARELUC_AG_1440: Odyssey Thera (OT) 24-hour CHO-K1 Luciferase Assay for Agonist Androgen Response Element (ARE) (AID 2283379). The procedure, abridged: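 Gain-of-signal reporter endpoint: cells (CHO-K1, hamster) are treated 24 h, luciferin/ATP reagent added, and luminescence compared with DMSO baseline.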
Chain of Agonist Androgen Response Element (ARE), AR (gene 367) (P10275 whole entry, looked up): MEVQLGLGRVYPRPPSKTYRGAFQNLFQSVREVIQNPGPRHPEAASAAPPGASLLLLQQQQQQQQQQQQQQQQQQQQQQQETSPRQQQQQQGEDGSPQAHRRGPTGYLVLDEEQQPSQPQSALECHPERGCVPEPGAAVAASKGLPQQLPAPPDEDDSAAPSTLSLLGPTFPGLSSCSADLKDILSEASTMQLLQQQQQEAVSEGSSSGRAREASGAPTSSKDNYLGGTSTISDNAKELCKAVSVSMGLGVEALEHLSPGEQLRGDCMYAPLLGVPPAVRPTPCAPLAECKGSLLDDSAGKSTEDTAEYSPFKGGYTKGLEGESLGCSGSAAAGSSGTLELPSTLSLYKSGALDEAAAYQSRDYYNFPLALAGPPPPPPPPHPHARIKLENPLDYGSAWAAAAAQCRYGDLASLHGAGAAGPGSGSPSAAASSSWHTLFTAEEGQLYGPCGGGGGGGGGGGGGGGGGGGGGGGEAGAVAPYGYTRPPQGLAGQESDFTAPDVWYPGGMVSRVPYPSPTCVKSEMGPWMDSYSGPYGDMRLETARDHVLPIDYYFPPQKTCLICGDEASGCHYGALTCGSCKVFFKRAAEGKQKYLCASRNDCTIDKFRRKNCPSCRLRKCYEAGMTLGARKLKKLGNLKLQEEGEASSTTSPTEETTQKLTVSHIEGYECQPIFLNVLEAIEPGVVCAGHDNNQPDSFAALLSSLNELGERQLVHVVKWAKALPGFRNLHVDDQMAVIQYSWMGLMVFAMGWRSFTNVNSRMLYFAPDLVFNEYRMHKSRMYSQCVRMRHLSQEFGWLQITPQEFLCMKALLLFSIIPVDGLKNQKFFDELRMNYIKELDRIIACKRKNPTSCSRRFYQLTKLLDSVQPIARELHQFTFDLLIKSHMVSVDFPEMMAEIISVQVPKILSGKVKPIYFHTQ

For assay [18], the target named is human Serotonin Transporter (SERT), SLC6A4 (gene 6532) (UniProt P31645). Nature of the assay: NVS_TR_hSERT: NovaScreen (NVS) Transporter Assay for human Serotonin Transporter (SERT) (AID 2283372). The procedure, abridged:
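Human platelet membrane preparation; displacement of radioligand from serotonin transporter measured after 1 h by filtration and scintillation counting. Single 25 uM duplicate screen, then concentration series for actives, with DMSO as negative baseline.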

Assay [19] deals with rat Serotonin Transporter (SERT), Slc6a4 (gene 25553) (UniProt P31652). As to the kind of experiment: NVS_TR_rSERT: NovaScreen (NVS) Transporter Assay for rat Serotonin Transporter (SERT) (AID 2283375). The method in brief: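 Radioligand displacement, filter scintillation readout; rat forebrain membrane prep, 1 h post-dose. Single-conc 25 uM duplicate screen, then concentration-response on actives. Loss of signal vs DMSO baseline.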

Where “and” joins values, the source holds several entries; their conditions need not be identical. Equal values may be shown once. Results filed as inconclusive are left out. More than one record can exist for a structure, and the calls need not agree. Calls of active or inactive are those of the source. How the source made its calls, unless noted: active means hit-call score of the fitted dose curve at least 0.9, where 1 is the maximum; inconclusive means response in the unintended direction; inactive means score below 0.9.

This is an account of results in PubChem BioAssay (EPA / NIEHS).

Chain of human Norepinephrine Transporter (NET), SLC6A2 (gene 6530) (P23975 whole entry, looked up): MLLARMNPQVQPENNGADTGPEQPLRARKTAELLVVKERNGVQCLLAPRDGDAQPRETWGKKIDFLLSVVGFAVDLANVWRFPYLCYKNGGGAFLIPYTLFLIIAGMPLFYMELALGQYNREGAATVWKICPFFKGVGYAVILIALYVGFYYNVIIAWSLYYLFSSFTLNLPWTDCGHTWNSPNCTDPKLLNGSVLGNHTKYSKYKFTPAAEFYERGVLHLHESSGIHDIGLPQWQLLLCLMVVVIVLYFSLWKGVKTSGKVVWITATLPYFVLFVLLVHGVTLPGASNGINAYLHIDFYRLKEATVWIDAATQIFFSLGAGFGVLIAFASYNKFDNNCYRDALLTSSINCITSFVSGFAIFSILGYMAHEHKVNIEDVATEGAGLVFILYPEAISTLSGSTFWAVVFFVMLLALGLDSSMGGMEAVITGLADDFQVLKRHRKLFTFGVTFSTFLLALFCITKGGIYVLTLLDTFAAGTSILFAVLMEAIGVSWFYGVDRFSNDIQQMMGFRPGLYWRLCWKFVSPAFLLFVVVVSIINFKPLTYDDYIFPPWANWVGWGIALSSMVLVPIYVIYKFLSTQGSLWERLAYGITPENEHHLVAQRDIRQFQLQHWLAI
Chain of human Dopamine Transporter (DAT), SLC6A3 (gene 6531) (Q01959 whole entry, looked up): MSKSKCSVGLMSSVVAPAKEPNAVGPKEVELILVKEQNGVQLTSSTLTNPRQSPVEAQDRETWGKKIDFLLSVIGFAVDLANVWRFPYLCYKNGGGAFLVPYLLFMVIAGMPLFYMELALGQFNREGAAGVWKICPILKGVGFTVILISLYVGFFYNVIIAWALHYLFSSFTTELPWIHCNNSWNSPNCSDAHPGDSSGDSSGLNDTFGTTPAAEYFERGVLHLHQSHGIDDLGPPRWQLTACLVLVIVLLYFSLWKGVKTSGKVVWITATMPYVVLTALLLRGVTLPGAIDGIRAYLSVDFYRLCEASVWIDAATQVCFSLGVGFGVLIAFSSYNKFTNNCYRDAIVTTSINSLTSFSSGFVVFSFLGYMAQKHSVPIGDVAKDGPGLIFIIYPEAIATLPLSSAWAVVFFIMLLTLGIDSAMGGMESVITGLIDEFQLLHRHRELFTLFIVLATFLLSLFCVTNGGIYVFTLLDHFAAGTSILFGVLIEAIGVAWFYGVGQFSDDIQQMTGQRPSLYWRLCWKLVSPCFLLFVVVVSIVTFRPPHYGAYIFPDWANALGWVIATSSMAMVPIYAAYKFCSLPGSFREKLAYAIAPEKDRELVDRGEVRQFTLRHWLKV
Chain of Retinoic acid receptor RXR-alpha (Homo sapiens) (P19793 whole entry, looked up, the tested form may be a part): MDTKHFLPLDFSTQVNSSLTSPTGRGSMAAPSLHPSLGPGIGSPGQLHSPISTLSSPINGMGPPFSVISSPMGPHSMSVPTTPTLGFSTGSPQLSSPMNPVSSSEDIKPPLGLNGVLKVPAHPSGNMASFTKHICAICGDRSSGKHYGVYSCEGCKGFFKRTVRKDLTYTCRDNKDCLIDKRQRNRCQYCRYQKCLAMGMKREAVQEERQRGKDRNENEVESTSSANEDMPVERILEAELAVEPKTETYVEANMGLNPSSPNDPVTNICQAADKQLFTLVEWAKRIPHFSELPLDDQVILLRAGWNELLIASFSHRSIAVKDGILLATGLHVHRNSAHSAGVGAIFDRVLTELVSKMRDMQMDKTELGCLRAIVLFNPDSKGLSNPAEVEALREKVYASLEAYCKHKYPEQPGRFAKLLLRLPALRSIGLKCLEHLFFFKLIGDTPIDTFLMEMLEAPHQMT
Chain of Bile acid receptor (Homo sapiens) (Q96RI1 whole entry, looked up): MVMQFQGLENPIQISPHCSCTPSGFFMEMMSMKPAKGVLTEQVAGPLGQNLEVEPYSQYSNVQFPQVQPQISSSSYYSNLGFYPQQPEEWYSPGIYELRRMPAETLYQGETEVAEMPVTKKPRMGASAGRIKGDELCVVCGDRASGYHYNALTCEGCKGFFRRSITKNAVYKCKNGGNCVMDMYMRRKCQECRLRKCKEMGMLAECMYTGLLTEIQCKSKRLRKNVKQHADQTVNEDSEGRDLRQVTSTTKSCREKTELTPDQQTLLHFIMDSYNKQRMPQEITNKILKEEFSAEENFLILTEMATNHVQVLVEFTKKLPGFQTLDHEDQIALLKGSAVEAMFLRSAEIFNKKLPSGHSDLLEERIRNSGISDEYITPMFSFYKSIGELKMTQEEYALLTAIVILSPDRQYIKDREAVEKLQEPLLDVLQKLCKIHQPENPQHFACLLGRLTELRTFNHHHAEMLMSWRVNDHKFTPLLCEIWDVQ
Chain of Estrogen receptor (Homo sapiens) (P03372 whole entry, looked up): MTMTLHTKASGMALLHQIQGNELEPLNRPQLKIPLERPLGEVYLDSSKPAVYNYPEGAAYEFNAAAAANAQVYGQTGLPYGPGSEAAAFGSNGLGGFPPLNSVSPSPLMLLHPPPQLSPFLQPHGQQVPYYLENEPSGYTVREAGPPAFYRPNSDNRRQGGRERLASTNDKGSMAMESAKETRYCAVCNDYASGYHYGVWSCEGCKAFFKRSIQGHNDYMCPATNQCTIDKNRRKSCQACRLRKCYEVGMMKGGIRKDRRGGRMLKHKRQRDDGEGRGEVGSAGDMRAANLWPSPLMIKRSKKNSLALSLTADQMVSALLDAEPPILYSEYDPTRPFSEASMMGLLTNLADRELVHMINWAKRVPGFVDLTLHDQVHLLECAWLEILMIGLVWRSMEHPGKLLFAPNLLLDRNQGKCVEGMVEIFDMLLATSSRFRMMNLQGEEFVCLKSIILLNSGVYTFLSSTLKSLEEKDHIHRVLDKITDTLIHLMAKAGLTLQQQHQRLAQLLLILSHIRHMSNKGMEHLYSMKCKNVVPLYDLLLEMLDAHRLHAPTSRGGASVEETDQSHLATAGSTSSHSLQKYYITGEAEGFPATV
Chain of Peroxisome proliferator-activated receptor gamma (Homo sapiens) (P37231 whole entry, looked up): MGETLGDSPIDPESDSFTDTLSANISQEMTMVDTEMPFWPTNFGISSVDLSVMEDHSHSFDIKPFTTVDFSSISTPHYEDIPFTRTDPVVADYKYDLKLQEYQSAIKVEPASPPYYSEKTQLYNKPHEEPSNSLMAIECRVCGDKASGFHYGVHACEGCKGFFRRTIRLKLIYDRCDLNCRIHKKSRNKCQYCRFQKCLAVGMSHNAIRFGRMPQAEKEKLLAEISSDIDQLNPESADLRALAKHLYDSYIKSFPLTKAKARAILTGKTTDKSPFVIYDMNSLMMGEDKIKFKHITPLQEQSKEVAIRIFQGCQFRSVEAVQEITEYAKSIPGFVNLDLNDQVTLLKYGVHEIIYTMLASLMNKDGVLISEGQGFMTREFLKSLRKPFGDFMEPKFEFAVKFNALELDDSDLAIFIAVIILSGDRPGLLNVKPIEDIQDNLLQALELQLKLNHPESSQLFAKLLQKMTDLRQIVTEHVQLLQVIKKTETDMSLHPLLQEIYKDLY

For `Cc1cc(O)ccc1Cl`, the compound was called inactive in assay [1], in assay [2], in assay [4], in [5], in assay [7] and in assay [8]. The compound was called inactive in [9]. The AC50 is 52.5 µM (active) in assay [3] and 34.7 µM (active) in assay [6].
With `Oc1c(Cl)c(Cl)c(Cl)c(Cl)c1Cl`, the outcome in assay [10], in assay [2], in assay [11], in [4], in assay [7] and in assay [8] was inactive. In addition, in assay [9], the call was inactive.
Regarding `CCC(C)(c1ccc(O)cc1)c1ccc(O)cc1`, the half-maximal activity concentration (AC50) was 17.3 µM (active) in [1]; 5.51 µM (active) in assay [10]; 7.9 µM (active) in assay [13]; 5.28 µM (active) in assay [14]; 8.33 µM (active) in [15]; 213 nM (active) [middle of 5 runs] in assay [4]. Further, the AC50 in assay [5] is 12.1 µM (active); in assay [6], 30.2 µM (active) and 32.2 µM (active); in assay [7] it was 30.8 µM (active) and 67 µM (active) and 68.3 µM (active); in [8], 92.5 µM (active) and 87.7 µM (active). In addition, the call in assay [12], in assay [5], in [6], in assay [7], in assay [8] and in assay [9] was inactive.
For `C[C@]12CCC(=O)C=C1CC[C@@H]1[C@@H]2CC[C@@]2(C)[C@H]1CC[C@]2(C)O`, the AC50 in assay [16] is 7.29 µM (active); in assay [5], 16.1 µM (active) and 16.7 µM (active) and 11.7 µM (active); in [6], 23.5 µM (active) and 27.9 µM (active) and 33.2 µM (active). The outcome in assay [13], in assay [2], in [11], in assay [4], in assay [5] and in assay [6] was inactive. In addition, the compound was classed as inactive in assay [7], in [8] and in assay [9].
In the case of `CCC(=O)O[C@H]1CC[C@H]2[C@@H]3CCC4=CC(=O)CC[C@]4(C)[C@H]3CC[C@]12C`, the call in assay [16], in assay [10], in [2], in assay [3], in assay [11] and in assay [4] was inactive. The result in [7], in assay [8] and in [9] was inactive. Besides, the AC50 in [17] is 3.34 nM (active) and 0.907 nM (active) and 1.93 nM (active); in [3], 12.7 µM (active) and 3.36 µM (active) and 12.8 µM (active); in assay [11] it was 12.3 µM (active); in [7] it was 42.7 µM (active) and 57.9 µM (active); in assay [8] it was 73.3 µM (active) and 73.7 µM (active) and 78.4 µM (active).
On to `CCCCCCCCCC[N+](C)(C)CCCCCCCCCC`, for which the AC50 was 0.432 µM (active) in assay [16]; 25 µM (active) in assay [1]; 13.4 µM (active) in assay [18]; 5.73 µM (active) in [13]; 12.6 µM (active) in [19]; 13.4 µM (active) in assay [14]. Besides, the AC50 is 1.46 µM (active) in assay [15], 5.55 µM (active) in [2], 17.1 µM (active) in assay [11] and 16.1 µM (active) in assay [4]. Also, the call in assay [10], in assay [5], in assay [6] and in assay [9] was inactive.
For the compound `CCOC(=O)C(O)(c1ccc(Cl)cc1)c1ccc(Cl)cc1`, the AC50 was 14.3 µM (active) in assay [1], 3.45 µM (active) in assay [13] and 15.5 µM (active) in assay [15]. The result in assay [2], in [17], in [3], in assay [11], in [4] and in assay [9] was inactive.

What is called AC50 is the concentration giving half of the maximal activity seen.
